{"source": "paper PMC5540273", "about": "(PLoS ONE, 2017)", "key": {"CDK4-cyclinD3": {"system": "CDK4-cyclinD3", "settings": "concentration: 1 μM, replicates: in singlicate; n = 1"}, "CDK4": {"system": "CDK4", "settings": "concentration: 1 μM, replicates: in singlicate, n = 1"}, "CDK5": {"system": "CDK5", "settings": "concentration: 1 μM, replicates: in singlicate; n = 1"}, "CDK7": {"system": "CDK7", "settings": "concentration: 1 μM, replicates: in singlicate, n = 1"}, "CDK8": {"system": "CDK8", "settings": "concentration: 1 μM, replicates: in singlicate, n = 1"}, "CDK9": {"system": "CDK9", "settings": "concentration: 1 μM, replicates: in singlicate; n = 1"}, "CDKL1": {"system": "CDKL1", "settings": "concentration: 1 μM, replicates: in singlicate, n = 1"}, "CDKL2": {"system": "CDKL2", "settings": "concentration: 1 μM, replicates: in singlicate, n = 1"}, "CDKL3": {"system": "CDKL3", "settings": "concentration: 1 μM, replicates: in singlicate, n = 1"}, "CDKL5": {"system": "CDKL5", "settings": "concentration: 1 μM, replicates: in singlicate; n = 1"}}, "note": "Where “and” joins values, the source holds several entries; their conditions need not be identical. Equal entries are not always repeated. Where two headings read alike, the source gives them in different places.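 Further: KINOMEscan kinase panel screen.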"}
{"smiles": "O=C(NOCC1CC1)c1ccc(F)c(F)c1Nc1ccc(I)cc1Cl", "values": [{"measurement": "%Inh", "setting": "CDK4-cyclinD3", "result": 0, "unit": "%"}, {"measurement": "%Inh", "setting": "CDK4", "result": 0, "unit": "%"}, {"measurement": "%Inh", "setting": "CDK5", "result": 5, "unit": "%"}, {"measurement": "%Inh", "setting": "CDK7", "result": 0, "unit": "%"}, {"measurement": "%Inh", "setting": "CDK8", "result": 0, "unit": "%"}, {"measurement": "%Inh", "setting": "CDK9", "result": 0, "unit": "%"}, {"measurement": "%Inh", "setting": "CDKL1", "result": 0, "unit": "%"}, {"measurement": "%Inh", "setting": "CDKL2", "result": 0, "unit": "%"}, {"measurement": "%Inh", "setting": "CDKL3", "result": 20, "unit": "%"}, {"measurement": "%Inh", "setting": "CDKL5", "result": 0, "unit": "%"}]}
{"smiles": "Cc1c2ccc(N(C)c3ccnc(Nc4cccc(S(N)(=O)=O)c4)n3)cc2nn1Cc1ccccc1.Cl.Cl", "note": "[GW787226]", "values": [{"measurement": "%Inh", "setting": "CDK4-cyclinD3", "result": 0, "unit": "%"}, {"measurement": "%Inh", "setting": "CDK4", "result": 2, "unit": "%"}, {"measurement": "%Inh", "setting": "CDK5", "result": 0, "unit": "%"}, {"measurement": "%Inh", "setting": "CDK7", "result": 3, "unit": "%"}, {"measurement": "%Inh", "setting": "CDK8", "result": 0, "unit": "%"}, {"measurement": "%Inh", "setting": "CDK9", "result": 3, "unit": "%"}, {"measurement": "%Inh", "setting": "CDKL1", "result": 0, "unit": "%"}, {"measurement": "%Inh", "setting": "CDKL2", "result": 39, "unit": "%"}, {"measurement": "%Inh", "setting": "CDKL3", "result": 10, "unit": "%"}, {"measurement": "%Inh", "setting": "CDKL5", "result": 0, "unit": "%"}]}
{"smiles": "COc1cc2ncn(-c3cc(OCc4sccc4Cl)c(C(N)=O)s3)c2cc1OC", "note": "[GSK448459]", "values": [{"measurement": "%Inh", "setting": "CDK4-cyclinD3", "result": 0, "unit": "%"}, {"measurement": "%Inh", "setting": "CDK4", "result": 12, "unit": "%"}, {"measurement": "%Inh", "setting": "CDK5", "result": 0, "unit": "%"}, {"measurement": "%Inh", "setting": "CDK7", "result": 0, "unit": "%"}, {"measurement": "%Inh", "setting": "CDK8", "result": 69, "unit": "%"}, {"measurement": "%Inh", "setting": "CDK9", "result": 0, "unit": "%"}, {"measurement": "%Inh", "setting": "CDKL1", "result": 23, "unit": "%"}, {"measurement": "%Inh", "setting": "CDKL2", "result": 33, "unit": "%"}, {"measurement": "%Inh", "setting": "CDKL3", "result": 0, "unit": "%"}, {"measurement": "%Inh", "setting": "CDKL5", "result": 0, "unit": "%"}]}
{"smiles": "Fc1ccc(-c2nn3c(OCC(F)(F)F)cccc3c2-c2ccncc2)cc1", "note": "[GW514784]", "values": [{"measurement": "%Inh", "setting": "CDK4-cyclinD3", "result": 0, "unit": "%"}, {"measurement": "%Inh", "setting": "CDK4", "result": 46, "unit": "%"}, {"measurement": "%Inh", "setting": "CDK5", "result": 0, "unit": "%"}, {"measurement": "%Inh", "setting": "CDK7", "result": 0, "unit": "%"}, {"measurement": "%Inh", "setting": "CDK8", "result": 57, "unit": "%"}, {"measurement": "%Inh", "setting": "CDK9", "result": 0, "unit": "%"}, {"measurement": "%Inh", "setting": "CDKL1", "result": 8, "unit": "%"}, {"measurement": "%Inh", "setting": "CDKL2", "result": 4, "unit": "%"}, {"measurement": "%Inh", "setting": "CDKL3", "result": 0, "unit": "%"}, {"measurement": "%Inh", "setting": "CDKL5", "result": 0, "unit": "%"}]}
{"smiles": "Cl.Cl.Cl.Fc1ccc(-c2ncn(C3CCNCC3)c2-c2ccnc(Nc3ccccc3)n2)cc1", "note": "[SB-238039]", "values": [{"measurement": "%Inh", "setting": "CDK4-cyclinD3", "result": 0, "unit": "%"}, {"measurement": "%Inh", "setting": "CDK4; 1 µM", "result": "18% and 19%"}, {"measurement": "%Inh", "setting": "CDK5", "result": 0, "unit": "%"}, {"measurement": "%Inh", "setting": "CDK7; 1 µM", "result": "19% and 33%"}, {"measurement": "%Inh", "setting": "CDK8; 1 µM", "result": "49% and 19%"}, {"measurement": "%Inh", "setting": "CDK9", "result": 0, "unit": "%"}, {"measurement": "%Inh", "setting": "CDKL1; 1 µM", "result": "34% and 37%"}, {"measurement": "%Inh", "setting": "CDKL2; 1 µM", "result": "0% and 29%"}, {"measurement": "%Inh", "setting": "CDKL3; 1 µM", "result": "5% and 15%"}, {"measurement": "%Inh", "setting": "CDKL5", "result": 0, "unit": "%"}]}
{"smiles": "O=c1cc(N2CCOCC2)nc2n(Cc3cccc(F)c3)ccn12", "note": "[GSK2297430]", "values": [{"measurement": "%Inh", "setting": "CDK4-cyclinD3", "result": 0, "unit": "%"}, {"measurement": "%Inh", "setting": "CDK4", "result": 19, "unit": "%"}, {"measurement": "%Inh", "setting": "CDK5", "result": 0, "unit": "%"}, {"measurement": "%Inh", "setting": "CDK7", "result": 0, "unit": "%"}, {"measurement": "%Inh", "setting": "CDK8", "result": 26, "unit": "%"}, {"measurement": "%Inh", "setting": "CDK9", "result": 0, "unit": "%"}, {"measurement": "%Inh", "setting": "CDKL1", "result": 0, "unit": "%"}, {"measurement": "%Inh", "setting": "CDKL2", "result": 0, "unit": "%"}, {"measurement": "%Inh", "setting": "CDKL3", "result": 0, "unit": "%"}, {"measurement": "%Inh", "setting": "CDKL5", "result": 0, "unit": "%"}]}
{"smiles": "NS(=O)(=O)c1cccc(-c2ccc3nccc(-c4cccc(S(N)(=O)=O)c4)c3c2)c1", "note": "[GW867253]", "values": [{"measurement": "%Inh", "setting": "CDK4-cyclinD3", "result": 0, "unit": "%"}, {"measurement": "%Inh", "setting": "CDK4", "result": 19, "unit": "%"}, {"measurement": "%Inh", "setting": "CDK5", "result": 0, "unit": "%"}, {"measurement": "%Inh", "setting": "CDK7", "result": 4, "unit": "%"}, {"measurement": "%Inh", "setting": "CDK8", "result": 36, "unit": "%"}, {"measurement": "%Inh", "setting": "CDK9", "result": 0, "unit": "%"}, {"measurement": "%Inh", "setting": "CDKL1", "result": 27, "unit": "%"}, {"measurement": "%Inh", "setting": "CDKL2", "result": 16, "unit": "%"}, {"measurement": "%Inh", "setting": "CDKL3", "result": 20, "unit": "%"}, {"measurement": "%Inh", "setting": "CDKL5", "result": 5, "unit": "%"}]}
{"smiles": "NS(=O)(=O)c1cccc(-c2ccc3ncc(N4CCOCC4)nc3c2)c1", "note": "[GSK1535721]", "values": [{"measurement": "%Inh", "setting": "CDK4-cyclinD3", "result": 0, "unit": "%"}, {"measurement": "%Inh", "setting": "CDK4", "result": 12, "unit": "%"}, {"measurement": "%Inh", "setting": "CDK5", "result": 0, "unit": "%"}, {"measurement": "%Inh", "setting": "CDK7", "result": 20, "unit": "%"}, {"measurement": "%Inh", "setting": "CDK8", "result": 31, "unit": "%"}, {"measurement": "%Inh", "setting": "CDK9", "result": 3, "unit": "%"}, {"measurement": "%Inh", "setting": "CDKL1", "result": 15, "unit": "%"}, {"measurement": "%Inh", "setting": "CDKL2", "result": 0, "unit": "%"}, {"measurement": "%Inh", "setting": "CDKL3", "result": 0, "unit": "%"}, {"measurement": "%Inh", "setting": "CDKL5", "result": 0, "unit": "%"}]}
